According to PubChem BioAssay (NCI):
Compounds without any hit were thinned out: in the full panel of roughly 83,000, 20% have a hit.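 Method: cells in 96-well plates; compound added at one concentration; 48 h incubation; percent growth measured; values under 10 scored active.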 The source made the active and inactive calls.

Assays:
Assay in all cases: NCI-60 one-dose screen, 48 h (100 = growth as untreated, 0 = no growth, -100 = all killed)
Details in all cases: 10 µM unless noted
HCT-15 colon = tested on: HCT-15 colon
HT29 colon = tested on: HT29 colon
SNB-75 CNS = tested on: SNB-75 CNS
U251 CNS = tested on: U251 CNS
PC-3 prostate = tested on: PC-3 prostate
SK-MEL-5 melanoma = tested on: SK-MEL-5 melanoma
UACC-62 melanoma = tested on: UACC-62 melanoma
LOX IMVI melanoma = tested on: LOX IMVI melanoma
SK-MEL-28 melanoma = tested on: SK-MEL-28 melanoma
SK-MEL-2 melanoma = tested on: SK-MEL-2 melanoma
EKVX NSCLC = tested on: EKVX NSCLC
SN12C renal = tested on: SN12C renal
UO-31 renal = tested on: UO-31 renal
TK-10 renal = tested on: TK-10 renal
ACHN renal = tested on: ACHN renal
CAKI-1 renal = tested on: CAKI-1 renal
A498 renal = tested on: A498 renal
CCRF-CEM leukemia = tested on: CCRF-CEM leukemia
MOLT-4 leukemia = tested on: MOLT-4 leukemia

Measured: growth

COc1ccc(CN2c3ccccc3Sc3ccccc32)c(F)c1
active: HT29 colon 3.61% | SNB-75 CNS -5.99% | A498 renal -11.6% | CCRF-CEM leukemia 7.16%
inactive: HCT-15 colon 35.4% | U251 CNS 30% | PC-3 prostate 30.3% | SK-MEL-5 melanoma 25.8% | UACC-62 melanoma 33.1% | LOX IMVI melanoma 52.7% | SK-MEL-28 melanoma 53% | SK-MEL-2 melanoma 30.4% | EKVX NSCLC 51% | SN12C renal 47.1% | UO-31 renal 43% | TK-10 renal 51.1% | ACHN renal 43.4% | CAKI-1 renal 21.5% | MOLT-4 leukemia 22.6%

O=C(N/N=C/[C@H](O)[C@H](O)[C@H](O)CO)c1ccc(NC(=O)c2cccnc2)cc1
inactive: HCT-15 colon 106% | HT29 colon 104% | SNB-75 CNS 97.4% | U251 CNS 105% | PC-3 prostate 96.3% | SK-MEL-5 melanoma 104% | UACC-62 melanoma 96.2% | LOX IMVI melanoma 99.1% | SK-MEL-28 melanoma 112% | SK-MEL-2 melanoma 118% | EKVX NSCLC 105% | SN12C renal 94.5% | UO-31 renal 83.7% | TK-10 renal 104% | ACHN renal 109% | CAKI-1 renal 94.1% | A498 renal 99.3% | CCRF-CEM leukemia 99.2% | MOLT-4 leukemia 109%

O=c1c2cc(F)ccc2sc2c(NCCCNCCO)nc3ccccc3c12
active: HCT-15 colon -9.91% | HT29 colon -53.3% | U251 CNS 6.22% | UACC-62 melanoma -39.4% | LOX IMVI melanoma -94.1% | ACHN renal 8.85% | CAKI-1 renal -9.01% | A498 renal 2.69% | CCRF-CEM leukemia 6.27% | MOLT-4 leukemia -31.6%
inactive: SNB-75 CNS 53.8% | PC-3 prostate 25.2% | SK-MEL-5 melanoma 70.5% | SK-MEL-28 melanoma 28.1% | SK-MEL-2 melanoma 90.9% | EKVX NSCLC 51.9% | SN12C renal 46.9% | UO-31 renal 10.9% | TK-10 renal 41%

CCOC(=O)c1[nH]c(C)c(C(=O)OCc2ccccc2C#N)c1C
inactive: HCT-15 colon 60.8% | HT29 colon 35.1% | U251 CNS 50.9% | PC-3 prostate 80.3% | SK-MEL-5 melanoma 60.3% | UACC-62 melanoma 73.6% | LOX IMVI melanoma 63.1% | SK-MEL-28 melanoma 87.1% | SK-MEL-2 melanoma 82.3% | EKVX NSCLC 114% | SN12C renal 95% | UO-31 renal 88.3% | TK-10 renal 90.9% | ACHN renal 87.4% | CAKI-1 renal 82.1% | A498 renal 79.3% | CCRF-CEM leukemia 92.4% | MOLT-4 leukemia 78.8%
active: SNB-75 CNS 0.16%

Cc1ccc(-c2nc3c(c(-c4ccccc4)nn3-c3ccccc3)c(-c3ccc(O)cc3)c2C#N)cc1
inactive: HCT-15 colon 28.8% | HT29 colon 107% | SNB-75 CNS 40.5% | U251 CNS 41.6% | PC-3 prostate 34.3% | SK-MEL-5 melanoma 77.6% | UACC-62 melanoma 63.7% | LOX IMVI melanoma 12.2% | SK-MEL-28 melanoma 67.1% | SK-MEL-2 melanoma 78.7% | EKVX NSCLC 74.5% | SN12C renal 53.7% | UO-31 renal 39.4% | TK-10 renal 38.3% | ACHN renal 67.6% | CAKI-1 renal 50.4% | A498 renal 44.2% | CCRF-CEM leukemia 39.1% | MOLT-4 leukemia 40.5%

CC1=C([Se]CC(OC(=O)[C@@H](CSSC(C)(C)C)NC(=O)OC(C)(C)C)C(=O)NC(C)(C)C)C(=O)c2ccccc2C1=O (stereo not given in full)
inactive: UO-31 renal 15.4% | MOLT-4 leukemia 15.8%
active: HCT-15 colon -28.6% | HT29 colon -6.98% | SNB-75 CNS -95.8% | U251 CNS -86.5% | PC-3 prostate -71.6% | SK-MEL-5 melanoma -97.6% | UACC-62 melanoma -88.1% | SK-MEL-28 melanoma -96.3% | SK-MEL-2 melanoma 7.82% | EKVX NSCLC -74.2% | SN12C renal -73.3% | TK-10 renal -96% | CAKI-1 renal -52.1% | A498 renal -28.9% | CCRF-CEM leukemia -21.6%

OC(COc1ccccc1)CN1CCN(c2ccc(Cl)cc2)CC1 (stereo not given)
active: CCRF-CEM leukemia -5.19%
inactive: HCT-15 colon 115% | HT29 colon 101% | SNB-75 CNS 95.2% | U251 CNS 102% | PC-3 prostate 82% | UACC-62 melanoma 90.3% | LOX IMVI melanoma 101% | SK-MEL-28 melanoma 96.9% | SK-MEL-2 melanoma 104% | EKVX NSCLC 109% | SN12C renal 97.2% | UO-31 renal 78.8% | TK-10 renal 105% | ACHN renal 107% | CAKI-1 renal 94.7% | A498 renal 104% | MOLT-4 leukemia 93.1%
